Active and inactive are the calls of the source.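 The calls were made as follows: active = cell survival after UV exposure 2 SD above solvent-only control wells at 10 µM, confirmed on one or two repeats; inactive = the rest.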
Assay: protection of CHO cells from pyrene-fatty acid UV killing, primary screen, phospholipid biosynthesis inhibitor project, ZR-82 cells, Analyticon library, screen 2 (AID 1347383);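 also: survival reflects blocked phospholipid synthesis cutting uptake of the phototoxic fatty acid; compound and fatty acid exposure 3 h then viability read next day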
Details: ZR-82 CHO cells, CellTiter Blue, at 10 µM; peroxisome-deficient CHO-K1 variant, with DGAT-1, DGAT-2 and ACAT inhibitors unless noted

Row | SMILES | outcome
1 | CC1(C)OC1COc1c2occc2cc2ccc(=O)oc12 (stereo unspecified) | inactive
2 | COc1ccc(CC2C(=O)OCC2Cc2ccc3c(c2)OCO3)cc1OC (stereo unspecified) | inactive
3 | COc1ccc2c3c([nH]c2c1)C(C)=NCC3 | inactive [setting not given]
4 | C=C(C)[C@H]1CCC(C)=C[C@@H]1c1c(O)cc(CCCCC)c(C(=O)O)c1O | inactive
5 | C=C(C)[C@H]1CCC(C)=C[C@@H]1c1c(O)cc(CCCCC)cc1O | inactive
6 | COC1CC(O[C@H]2CC[C@]3(C)C4CC[C@]5(C)[C@@H](C6=CC(=O)OC6)CC[C@]5(O)[C@@H]4CC[C@]3(O)C2)OC(C)C1O (stereo partly specified) | inactive
7 | C=CC1C[N+]2([O-])CCC1CC2C(O)c1ccnc2ccc(OC)cc12 (stereo unspecified) | inactive
8 | Oc1cc(O)cc(/C=C/c2ccc(O)cc2O)c1 | inactive
9 | CCCCCCCCCCCCCCCc1cccc(O)c1O | inactive
10 | CC(C)C(=O)O[C@H]1[C@@H]2[C@H](C)C(=O)O[C@@H]2C[C@@H](C)[C@@H]2C=CC(=O)[C@]21C | inactive
11 | C=CC(C)(C)c1cc2c(O)c3c(c(C(C)(C)C=C)c2oc1=O)OC(C)(C)C=C3 | inactive
12 | C/C=C(\C)[C@H](O)[C@H](C)/C=C(C)/C=C/C/C(C)=C/Cc1[nH]c(OC)c(OC)c(=O)c1C | inactive
13 | CC(=O)O[C@H]1C(=O)[C@]2(C)C(O)C[C@H]3OC[C@@]3(OC(C)=O)[C@H]2[C@H](OC(=O)c2ccccc2)[C@]2(O)C[C@H](O)C(C)=C1C2(C)C (stereo partly specified) | inactive
14 | COc1ccc(C23C=C4C5CC6(O)CC7N(CCC57c5ccc(OC)c(OC)c5)C4(CC2NCC3)O6)cc1OC (stereo unspecified) | inactive
15 | OCC(O)Cc1ccc2c(c1)OCO2 (stereo unspecified) | inactive [setting not given]
16 | C[C@H]1O[C@@H](O[C@H]2CC[C@]3(C=O)C4CC[C@]5(C)[C@@H](C6=CC(=O)OC6)CC[C@]5(O)[C@@H]4CC[C@]3(O)C2)C[C@@H](O)[C@@H]1O (stereo partly specified) | inactive

Source: PubChem BioAssay AID1347383 (Zoeller Lab, School of Medicine, Boston University, 2020)
